GLS inh: qHTS for Inhibitors of Glutaminase (GLS) | AID 624170, 2012 | Glutaminase kidney isoform, mitochondrial (Homo sapiens), O94925 | Potency, µM (titrated, usually from 45.5 µM), inactives show at the top dose activity change, negative = inhibition, actives largely listed as inhibitors | actives 0.21% (n = 410,000) | GLS enzymatic activity, qHTS titration; also: % is scaled to controls: 0 for no effect and ±100 for the full control effect
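Compounds were pin-transferred onto hKGA, after which L-glutamine (1 mM solution) and a detection mix of glutamate oxidase, HRP and Amplex Red were added. Initial and 30 min RT fluorescence reads were collected.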
BAZ2B block: qHTS Assay for Inhibitors of BAZ2B; Bromodomain adjacent to zinc finger domain protein 2B (Homo sapiens), Q9UIF8; AlphaScreen BAZ2B-H3K14Ac peptide displacement; Potency, µM (doses to about 114 µM), for the others: top-dose activity change, negative = inhibition, actives largely listed as inhibitors; actives 4.4% (n = 360,000); also: % is scaled to controls: 0 for no effect and ±100 for the full control effect; nearly all actives have a fitted effect of over 60% in size
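In this displacement format the biotinylated H3(5-23) peptide acetylated at Lys14 serves as ligand at 50 nM, with BAZ2B at 50 nM in PBS pH 7.4 containing 0.01% Tween-20. Donor and acceptor beads are 10 ug/mL final.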
L3MBTL1 inh: qHTS Assay for the Inhibitors of L3MBTL1; Lethal(3)malignant brain tumor-like protein 1 (Homo sapiens), Q9Y468; AlphaScreen L3MBTL1–H3K9me1 peptide binding; Potency, µM (top dose mostly 57.1 µM), for the others: at the top dose activity, negative = inhibition, most hits filed as inhibitors; actives 0.66% (n = 230,000); AID 485360, 2010; also: % is scaled to controls: 0 for no effect and ±100 for the full control effect; nearly all actives have a fitted effect of over 60% in size
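Displacement of a biotinylated histone H3(1-15) peptide monomethylated at Lys9 (75 nM) from L3MBTL1 (50 nM) was measured by AlphaScreen after a 30 min room-temperature compound incubation; cefsulodin titration served as intraplate control.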
HP1b binding inh: HTS for Inhibitors of HP1-beta Chromodomain Interactions with Methylated Histone Tails. actives 0.56% (n = 390,000). Potency, µM (highest dose often 114 µM), for inactives: top-dose activity change, negative = inhibition, usual class: inhibitors. AlphaScreen HP1-beta / biotin-H3K9me3 peptide binding; also: nearly all actives have a fitted effect of over 70% in size
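AlphaScreen: HP1-beta (50 nM) preformed 30 min with biotin-H3(1-18)K9me3 peptide (50 nM) in PBS pH 7.4, 0.01% Tween-20. Compound added for 30 min at RT, then streptavidin donor/nickel chelate acceptor beads (10 ug/mL) for 30 min.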
G9a inh: qHTS Assay for Inhibitors of Histone Lysine Methyltransferase G9a. AID 504332, 2011. actives 8.8% (n = 350,000). Potency, µM (highest dose often 102 µM), for inactives: top-dose activity, negative = inhibition, most hits filed as inhibitors. Histone-lysine N-methyltransferase EHMT2 (Homo sapiens), Q96KQ7. G9a H3K9 monomethylation, AlphaScreen, 2 h; also: % is scaled to controls: 0 for no effect and ±100 for the full control effect; nearly all actives have a fitted effect of over 75% in size
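Chemiluminescent proximity detection of H3K9 monomethylation, read after 10 min bead incubation in the dark. Reaction: 20 nM G9a, 500 nM biotin-H3K9 peptide, 20 uM SAM cofactor, 2 h, room temperature, following 15 min enzyme-compound preincubation.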
JMJD2A Tudor: qHTS Assay for Inhibitors of JMJD2A-Tudor Domain; Potency, µM (doses to about 114 µM), for the others: at the highest dose activity change, negative = inhibition, hits mostly inhibitors; AlphaScreen JMJD2A-Tudor / H3K4me3 peptide binding; AID 504339, 2011; actives 4.4% (n = 390,000); Lysine-specific demethylase 4A (Homo sapiens), O75164; also: % is scaled to controls: 0 for no effect and ±100 for the full control effect; nearly all actives have a fitted effect of over 50% in size
Starred values were filed as active, the others as inactive; ? = inconclusive; . = no result shown; [ ] = remark or other dose. Shown are actives, neighbours in structure and some others; about 10% of the full set was active somewhere. Calls follow the shape of the dose curve; as a rule, active = well fitted curve in the direction sought with a large enough effect; inconclusive = small, poorly fitted or top-dose-only effect, or another doubt; inactive = no such curve, though single readings can be large; an effect the other way counts as inactive or inconclusive. Potency is read from the fitted curve at half-maximal effect.

SMILES	GLS inh	BAZ2B block	L3MBTL1 inh	HP1b binding inh	G9a inh	JMJD2A Tudor
COc1cc(N=Nc2c(C)n(C)n(-c3ccccc3)c2=O)ccc1N	?	-24.6%	.	11.2%	50.1µM*	-10.0%
COc1ccc(C2=Nc3ccccc3N(CC(=O)Nc3cccc(C(C)=O)c3)C(=O)C2)cc1	-4.2%	5.7%	.	70.1%	6.5%[59 µM]	?
Cc1ccccc1CN(C)C1CCN(C)CC1	-2.0%	15.1%	-6.9%	34.9%	.	-1.0%
Cc1ccc(-c2cc(C(=O)N3CCCC3)c3ccccc3n2)s1	-10.1%	-9.7%	.	43.8%	20.5%	2.9%
O=[N+]([O-])c1ccc(N/N=C/c2ccccc2)c(F)c1	1.0%	8.8%	26.4%	38.4%	18.1%[59 µM]	-5.0%
CC(=O)C1=C(O)C(=O)N(c2ccc(Br)cc2)C1c1cccc(F)c1 (stereo not given)	14.0%	-34.2%	2.9%	11.1%	44.7µM*	-23.3%
COC(=O)c1ccc(C)c(NC(=O)c2ccc(Cn3cc([N+](=O)[O-])cn3)o2)c1	8.6%	-3.2%	4.4%	9.0%	21.3%[59 µM]	-18.1%
CN(C)c1ccc(/C=C/C(=O)c2ccccc2O)cc1	55.5%	.	.	12.6µM*	8.91µM*	10µM*
Cc1nc(CN(C)c2ncnc3ccc(-c4ccc5c(c4)OCO5)cc23)cs1	9.7%	.	.	.	.	89.1µM*
CCc1nnc2c3ccccc3nc(N3CCN(c4cc(Cl)ccc4C)CC3)n12	2.4%	5.1%[57.1 µM]	.	3.7%	-27.0%[59 µM]	-31.1%
Cc1[nH]n(-c2ccccc2)c(=O)c1C(c1cc(Cl)ccc1O)c1c(C)[nH]n(-c2ccccc2)c1=O	-3.8%	?	.	?	?	44.7µM*
CC(=O)COc1ccc2c(c1C)O/C(=C\c1ccco1)C2=O	-21.9%	-33.7%	.	10.9%	28.2µM*	-28.1%
Cc1cn2c(=O)cc(COc3ccc(NC(=O)c4ccc(C(C)(C)C)cc4)cc3)nc2s1	-18.7%	-32.4%	.	-8.3%	-13.3%[59 µM]	-21.2%
COCCNc1ncnc2ccc(-c3ccccc3C)cc12	.	.	.	.	6.3%[0.501 µM]	.
C=CCOc1ccc(CNn2c(C)n[nH]c2=S)cc1OC	4.9%	-0.3%	-11.8%	48.7%	.	20µM*
COc1ccc(Cl)cc1NC(=O)CN(C)C(=O)c1ccc(N2CCCCC2)c([N+](=O)[O-])c1	-3.3%	?	-15.3%	?	7.94µM*	?
Cc1cc(-c2ccc(C)c(S(=O)(=O)Nc3ccccc3C(F)(F)F)c2)on1	-3.2%	-3.0%	.	44.6%	-25.4%[59 µM]	-9.7%
CCOC(=O)C1=C(C)Nc2ccccc2S1	11.4%	39.8µM*	.	?	.	?
COc1ccc(Oc2ncc3nc(-c4cccs4)c(=O)n(CCC#N)c3n2)cc1	.	.	.	.	1.0%[0.501 µM]	.
Clc1ccc(OCCCCN2CCc3ccccc3C2)cc1	29.0%	6.3%	42.6%	100.2%	.	18.2%
Cc1sc(NC(=O)C2CCCO2)c(C(N)=O)c1C (stereo not given)	-0.1%	-3.8%	-20.9%	?	7.94µM*	?
COC(=O)CSc1cc([N+](=O)[O-])ccc1NC(=O)OC	-3.7%	-2.7%	.	34.4%	35.5µM*	-10.8%[57.1 µM]
COc1cc(C2C(C(=O)c3ccc(C)o3)=C(O)C(=O)N2c2cc(C)on2)ccc1O (stereo not given)	6.1%	?	-3.7%	5.0%	44.7µM*	?
O=C(NC(NC(=S)Nc1c(Cl)cccc1Cl)C(Cl)(Cl)Cl)OCc1ccccc1 (stereo not given)	4.9%	-22.6%	-13.4%	10.4%	3.16µM*	-17.0%
Cc1ccc(C)c(Cn2c3ccccc3c3cnn(CC(=O)NC(C)CCc4ccccc4)c(=O)c32)c1 (stereo not given)	6.5%	59.5%	.	37.5%	-5.1%[59 µM]	-4.4%
